Bioassay records as filed in PubChem.
In the library only some 4.1% were active in any assay of this set; here they are far more common.
Jurkat NFkB inh – inhibitors of the PMA/ionomycin-induced NF-kB reporter in Jurkat cells; 330,000 tested, 0.53% active; PMA/ionomycin-induced NF-kB luciferase reporter, luminescence; inhibition, % at 4 µM; in the data active = inhibition above about 50%
Gli-Sufu antag – antagonists of Gli-Sufu signaling; Sufu-KO-LIGHT fibroblasts, Gli luciferase reporter luminescence; inhibition, % at 5 µM; 340,000 tested, 0.74% active;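 active = inhibition above about 55%, limit read from the data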;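 note: 0% = DMSO-treated cells and 100% = wells with medium but no cells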
KLF5 inhibitor – kruppel-like factor 5 inhibition; DLD-1 KLF5 promoter-luciferase reporter, luminescence; inhibition, % at 5 µM; 290,000 tested, 0.23% active; AID 1700;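 active = inhibition above a per-plate limit of that plate's mean compound inhibition plus 3 SD, cut at about 60% in these data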;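 note: 0% = DMSO wells and 100% = LY294002 at 200 µM; higher means less KLF5 promoter-driven luciferase light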
aSyn 5UTR inh – MLPCN primary screen, SNCA 5' untranslated region; alpha-synuclein 5'UTR reporter, inhibitor activity; inhibition, % (tested at 7.5 µM); 300,000 tested, 0.82% active; AID 1813; in the data active = inhibition above about 60%;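 note: H4 neuroglioblastoma cells stably carrying SNCA 5'UTR luciferase fusion; 0% = DMSO wells and 100% = positive control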
Mdm2-MdmX inh – disrupts the human Mdm2-MdmX interaction. 330,000 tested, 3% active. O15151+Q00987. inhibition, % at 8 µM. AID 485346. SaOS-2 split-luciferase Mdm2/MdmX complementation, luminescence;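 active = inhibition of at least 50% at 8 µM in the primary screen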
Target sequence (O15151 whole entry, looked up): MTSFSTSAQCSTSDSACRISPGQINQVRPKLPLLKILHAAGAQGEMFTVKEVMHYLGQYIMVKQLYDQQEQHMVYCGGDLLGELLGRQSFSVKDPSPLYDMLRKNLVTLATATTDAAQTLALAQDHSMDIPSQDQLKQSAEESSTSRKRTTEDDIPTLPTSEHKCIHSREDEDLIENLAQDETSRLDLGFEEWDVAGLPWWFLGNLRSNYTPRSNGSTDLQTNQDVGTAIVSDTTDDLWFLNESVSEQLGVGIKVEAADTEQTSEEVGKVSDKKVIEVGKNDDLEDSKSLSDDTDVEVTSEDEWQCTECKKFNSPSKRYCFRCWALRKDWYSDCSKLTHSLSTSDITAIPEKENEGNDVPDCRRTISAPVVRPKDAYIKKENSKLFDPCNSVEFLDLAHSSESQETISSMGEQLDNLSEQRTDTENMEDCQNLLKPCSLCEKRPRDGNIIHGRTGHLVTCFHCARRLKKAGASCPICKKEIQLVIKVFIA
Target sequence (Q00987 whole entry, looked up): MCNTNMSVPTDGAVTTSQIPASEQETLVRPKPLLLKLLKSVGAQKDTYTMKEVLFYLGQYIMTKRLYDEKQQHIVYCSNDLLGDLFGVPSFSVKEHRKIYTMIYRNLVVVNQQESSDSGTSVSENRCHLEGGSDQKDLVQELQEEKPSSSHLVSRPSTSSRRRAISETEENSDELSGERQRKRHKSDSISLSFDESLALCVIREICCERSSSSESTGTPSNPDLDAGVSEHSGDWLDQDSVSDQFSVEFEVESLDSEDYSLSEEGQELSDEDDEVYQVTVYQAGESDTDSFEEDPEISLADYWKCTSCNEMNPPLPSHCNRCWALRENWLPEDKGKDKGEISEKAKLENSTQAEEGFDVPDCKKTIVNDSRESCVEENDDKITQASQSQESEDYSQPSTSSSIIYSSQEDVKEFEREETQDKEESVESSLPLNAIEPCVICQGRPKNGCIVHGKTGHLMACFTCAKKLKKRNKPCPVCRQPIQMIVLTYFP
697 NFkB inh – inhibitors of the PMA/ionomycin-induced NF-kB reporter in 697 B cells | 330,000 tested, 0.33% active | AID 435022 | inhibition, % at 4 µM | 697 B-cell NF-kB luciferase reporter, 16 h; in the data active = inhibition above about 35%
Mdm2 MdmX conf – confirmation of human Mdm2/MdmX interaction inhibitors; AID 489028; Mdm2-MdmX binding, luminescent assay; shares compounds with Mdm2-MdmX inh; inhibition, % at 8 µM; 10,000 tested, 55% active; in the data active = inhibition above about 40%
Full FLuc ctr – counter-screen for Mdm2/MdmX inhibitors: full-length luciferase; shares compounds with Mdm2-MdmX inh; 6,200 tested, 77% active; SaOS-2 full-length luciferase counterscreen, luminescence; inhibition, % at 8 µM; AID 504607;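 active = mean inhibition at 8 µM reaching about 37%, which flags the compound as non-specific, limit read from the data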;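 note: p53-null SaOS-2 cells with luciferase driven by a doxycycline-inducible promoter; compound on cells about two nights before reading with doxycycline added after day one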
Numbers without * were called inactive; · = not tested or not shown; ! = not active in a repeat.

SMILES	Jurkat NFkB inh	Gli-Sufu antag	KLF5 inhibitor	aSyn 5UTR inh	Mdm2-MdmX inh	697 NFkB inh	Mdm2 MdmX conf	others
Cc1cccc(SC2CCN(C(=O)C3CCC(=O)N(C4CC4)C3)CC2)c1 (stereo not given)	17.3	-6.2	-16.4	16.2	20.6	-13.2	·
O=C(NCC1CCCO1)c1cccc2ccccc12 (stereo not given)	13.0	34.0	-4.6	-0.8	-17.8	0.3	·
CN1CC(c2ccccc2)C2(SC(=S)N(Cc3ccco3)C2=O)C12C(=O)Nc1ccccc12 (stereo not given)	4.2	5.7	-9.6	3.7	75.5*	-9.1	54.0*	Full FLuc ctr=51.4*
Nc1nc(C2CC2)c(Sc2sc(N)nc2C2CC2)s1	-3.8	-0.9	25.1	36.1	50.5*	-104.6	38.4	Full FLuc ctr=119.5*
CCOC(=O)c1c(NC(=O)COc2ccccc2)sc2c1CC(C)(C)NC2(C)C	1.0	13.7	-56.8	-30.9	77.0*	-30.5	41.4*	Full FLuc ctr=54.4*
CC1CCc2c(sc3ncn(CC(=O)N=Nc4c(O)[nH]c5ccccc45)c(=O)c23)C1 (stereo not given)	9.2	-10.2	8.7	28.6	53.4*	23.0	-4.0
CCC(C)NC(=O)CNC(=S)N(Cc1ccc(F)cc1)C1CCCCC1 (stereo not given)	4.5	4.8	20.9	28.9	-11.7	-7.4	·
Cc1ccc(C(NC(=O)NC(C)c2ccccc2)C(Cl)(Cl)Cl)cc1F (stereo not given)	10.7	2.4	-32.7	46.7	54.7*	24.4	58.0*	Full FLuc ctr=39.9*
COc1cc(NC(=O)c2ccccc2F)ccc1NC(=O)c1cc2ccccc2o1	-7.5	-26.2	-23.3	-67.2	67.5*	-33.9	32.5	Full FLuc ctr=62.6*
CCOc1ccc(N2C(=O)CC(N(CCc3ccc(OC)c(OC)c3)C(=O)/C=C/C(=O)O)C2=O)cc1 (stereo not given)	6.7	0.9	-4.3	-5.3	-1.8	22.4	·
NC(=O)CC(NC(=O)Cc1ccc(Br)cc1)c1ccc(N2CCC(Br)CC2)c([N+](=O)[O-])c1 (stereo not given)	9.2	5.7	·	30.2	49.2	17.8	·
CCc1ccc(-c2cc(C)no2)cc1S(=O)(=O)N1CCCN(Cc2ccc(F)cc2)C1	18.7	30.8	-26.0	3.1	68.3*	0.7	27.3
CC(C)c1ccccc1NC(=O)COC(=O)C1(C)CC1(Cl)Cl (stereo not given)	7.1	23.7	0.1	11.7	8.8	4.7	·
Cn1c(=O)c2c(nc(NCCO)n2CCc2ccccc2)n(C)c1=O	1.3	15.1	·	0.2	17.6	-24.5	·
CN1/C(=C/C(=S)NC(=O)C2CCC2)C(C)(C)c2ccccc21	14.7	22.0	-29.3	-3.2	18.2	3.3	·
CC(C)=CCc1c2c(c(O)c3c(=O)c4c(oc13)-c1cc(O)c(O)cc1OC4C=C(C)C)C=CC(C)(C)O2 (stereo not given)	-11.1	6.5	·	-2.7	82.8*	-10.9	41.9*	Full FLuc ctr=34.4
COc1ccc(Cl)cc1C(=O)NC(=S)Nc1nc(C)cc(C)n1	2.5	12.0	·	5.2	1.9	4.8	·
O=C(Oc1ccc(Cl)c2cccnc12)N1CCOCC1	0.3	-0.7	15.3	-5.6	2.7	13.2	·
CCC(/C=C1\Sc2ccc(OC)cc2N1CCO)=C\c1sc2ccc(OC)cc2[n+]1CCO	-0.7	49.0	-1.4	·	72.4*	1.5	21.8
Nc1c(-c2ccccc2)c(CSc2nc3ccccc3[nH]2)nn1-c1ccc(Cl)cc1	·	16.8	-19.7	33.5	·	·	·
COc1ccc(C(=O)Nc2cc(C)nn2-c2nc3ccccc3[nH]2)c(OC)c1	7.2	-3.1	-14.0	-10.0	51.2*	-5.6	32.6
Cn1cnc(S(=O)(=O)Nc2ccc(OC(F)(F)F)cc2)c1	-3.4	-1.6	-25.0	0.8	21.5	0.3	·
O=C(CSc1ccc(F)cc1)NCCc1ccc(Cl)cc1	-0.5	6.2	-9.7	7.4	-11.3	-2.6	·
CCN(C[C@H]1N[C@@](C)(C(=O)OC)[C@H]2C(=O)N(Cc3ccccc3)C(=O)[C@@H]12)C(=O)Nc1ccc(F)cc1	3.3	-6.4	·	·	9.1	-2.0	·
CC(C)Cn1c(=O)c2c(nc3n2CC(C)CN3Cc2ccccc2)n(C)c1=O (stereo not given)	4.8	33.0	-35.0	13.0	-7.6	4.1	·
SMILES	Jurkat NFkB inh	Gli-Sufu antag	KLF5 inhibitor	aSyn 5UTR inh	Mdm2-MdmX inh	697 NFkB inh	Mdm2 MdmX conf	others
CCCCOC(=O)Nc1ccc(N2CCOCC2)cc1	-50.3	-73.4	-120.3	-163.0	-48.7	-48.1	·
O=C(Nc1ccc(Cl)c(Cl)c1)Nc1nnc(CSc2ccccc2)s1	23.5	47.1	-27.6	39.7	94.8*	-44.6	77.2*	Full FLuc ctr=49.6*
CC1CCN(C(=O)c2ccc(S(=O)(=O)Cc3cccc(F)c3)c([N+](=O)[O-])c2)CC1	19.4	11.1	-4.1	-39.2	55.8*	11.6	49.5*	Full FLuc ctr=71.7*
COc1ccc(N2CCN(C(=O)Cc3ccc(Cl)cc3)CC2)cc1	8.8	27.3	-7.8	-13.6	13.9	-11.1	·
NNC(=O)c1ccc(CSc2n[nH]c(=O)[nH]c2=O)cc1	10.2	-23.3	0.7	-7.4	7.5	9.5	·
O=C(NCc1ccc(Cl)cc1)C1CCN(S(=O)(=O)c2ccc(F)cc2)CC1	23.0	0.4	1.3	22.5	-13.9	9.1	·
CCOC(=O)N1CCC(NS(=O)(=O)c2cc(C(=O)OC)n(C)c2)CC1	-1.8	0.2	-27.2	7.0	13.7	-3.9	·
CCOC(=O)c1[nH]c(C)c(C(=O)OCC(=O)NCc2ccc(OC)c(OC)c2)c1C	-13.6	-6.8	·	·	12.0	-1.6	·
CCn1c(SCC(=O)N2CCCCCC2)nc2c(c1=O)SCC2	14.8	-6.1	-41.8	24.7	13.7	6.3	·
COc1cc(CNCCc2ccccc2)cc(Br)c1OCC(=O)Nc1ccccc1C	1.7	26.7	-19.9	16.7	74.1*	8.0	37.7	Full FLuc ctr=72.2*
CC(=O)N/C(=C\c1ccccc1)C(=O)OCC(=O)Nc1ccc(C)c(S(=O)(=O)N(C)C)c1	-3.1	3.2	·	·	27.8	14.7	·
CC(C)(C)C(=O)Cn1ncc(Br)c(Br)c1=O	·	4.4	-18.6	-91.9	·	·	·
S=c1[nH]nc(-c2cc(-c3ccccc3)n[nH]2)n1/N=C/C(Br)=C/c1ccccc1	33.4	-7.1	2.9	-42.3	99.8*	-131.3	84.0*	Full FLuc ctr=24.2
c1ccc(CCn2c3ccccc3c3nnc(SCc4ccc5nonc5c4)nc32)cc1	-1.1	13.5	13.6	37.5	90.9*	-101.7	63.0*	Full FLuc ctr=43.5*
Cc1nc2ccccc2c2oc(C(=O)N3CCN(C(=O)c4ccco4)CC3)cc12	5.3	4.3	-21.6	21.0	28.8	9.4	·
O=[N+]([O-])c1ccc(Sc2cccc3cccnc23)c2cccnc12	13.3	42.4	-16.8	3.4	65.4*	-12.9	56.4*	Full FLuc ctr=50.0*
Cc1c(NC(=O)[C@@H](NC(=O)c2ccc(Cl)c([N+](=O)[O-])c2)C(C)C)c(=O)n(-c2ccccc2)n1C	8.7	-0.5	·	·	8.9	1.3	·
Clc1ccc2c(N/N=C/c3ccccc3Br)ccnc2c1	-8.8	-2.5	-5.9	28.6	100.5*	-39.3	81.8*	Full FLuc ctr=52.2*
COCc1ccc(CN2CCC(n3nccc3NC(=O)CCOc3ccccc3)CC2)o1	3.1	3.3	-9.8	4.8	4.7	-30.4	·
